# Measured values: PubChem BioAssay (NCATS)
# Where “and” joins values, the source holds several entries; their conditions need not be identical. Equal values may be shown once. Records with an inconclusive call do not appear. Calls of active or inactive are those of the source. Calls follow the shape of the dose curve; as a rule, active = well fitted curve in the direction sought with a large enough effect; inconclusive = small, poorly fitted or top-dose-only effect, or another doubt; inactive = no such curve, though single readings can be large; an effect the other way counts as inactive or inconclusive.
# What was measured:
# Furin (Homo sapiens) = Furin (Homo sapiens) (UniProt P09958); test: Furin counterscreen qHTS for Zika virus inhibitors (AID 1347149); also: nearly all actives have a fitted effect of over 70% in size; also: potency is read from the fitted curve at half-maximal effect
# Sequence of Furin (Homo sapiens) (P09958 whole entry, looked up): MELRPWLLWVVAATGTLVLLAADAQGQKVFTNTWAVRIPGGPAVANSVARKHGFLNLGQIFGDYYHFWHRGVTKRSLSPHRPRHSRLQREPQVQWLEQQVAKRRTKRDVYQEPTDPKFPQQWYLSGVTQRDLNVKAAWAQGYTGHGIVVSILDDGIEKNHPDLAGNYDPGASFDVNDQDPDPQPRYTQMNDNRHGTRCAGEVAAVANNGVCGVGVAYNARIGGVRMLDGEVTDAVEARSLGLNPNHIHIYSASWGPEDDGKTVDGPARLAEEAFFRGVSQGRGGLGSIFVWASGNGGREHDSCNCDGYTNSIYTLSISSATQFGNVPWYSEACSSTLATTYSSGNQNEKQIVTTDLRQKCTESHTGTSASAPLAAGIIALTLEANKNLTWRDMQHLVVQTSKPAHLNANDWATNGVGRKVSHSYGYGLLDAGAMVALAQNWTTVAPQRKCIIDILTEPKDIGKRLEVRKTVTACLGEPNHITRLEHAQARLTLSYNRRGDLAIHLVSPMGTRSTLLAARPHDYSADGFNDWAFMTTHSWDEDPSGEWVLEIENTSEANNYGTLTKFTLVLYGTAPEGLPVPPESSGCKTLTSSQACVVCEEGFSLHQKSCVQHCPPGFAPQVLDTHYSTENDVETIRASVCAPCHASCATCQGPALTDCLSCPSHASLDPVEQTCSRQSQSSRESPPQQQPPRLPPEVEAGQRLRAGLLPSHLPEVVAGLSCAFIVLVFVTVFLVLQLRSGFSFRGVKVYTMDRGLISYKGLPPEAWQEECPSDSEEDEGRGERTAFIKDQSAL
# Procedure, shortened: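 Counterscreen measures cleavage of 2 microM BOC-RVRR-AMC, below its ~15 microM Km, by 5 nM full-length human furin at pH 7.0 after a 15-min compound preincubation. Inhibition derives from the 15-min fluorescence increase at 37C.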
# [1] = system: Zika virus NS2B-NS3 protease (linked construct); test: Confirmatory screen NINDS AMC qHTS for Zika virus inhibitors (AID 1347152); also: nearly all actives have a fitted effect of over 70% in size; also: potency is read from the fitted curve at half-maximal effect
# Procedure, shortened: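 Linked NS2B-NS3 1 nM, Tris pH 8.0/0.01% Tween 20; cpd 15 min RT dark; + Nle-KRR-AMC 10 µM (Km 18.3 µM); read 0 and 15 min, 340/450 nm; %inh vs controls, 4-param Hill.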
# [2] = system: Zika virus NS2B-NS3 protease; test: Primary screen GU AMC qHTS for Zika virus inhibitors (AID 1347154); also: nearly all actives have a fitted effect of over 70% in size; also: potency is read from the fitted curve at half-maximal effect
# Procedure, shortened: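 Fluorogenic AMC-substrate cleavage by noncovalent NS2B-NS3 protease complex (25 nM, pH 8.0 Tris buffer with Tween 20) followed for 15 minutes at room temperature (~20% conversion). Percent inhibition from ex340/em450 signal change, fitted by 4-parameter Hill equation.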
# [3] = qHTS of pediatric cancer cell lines to identify multiple opportunities for drug repurposing: Primary screen for RD cells (AID 1347104); conditions: RD rhabdomyosarcoma viability, CellTiter-Glo luminescence, 48 h; also: potency is read from the fitted curve at half-maximal effect; nearly all actives have a fitted effect of over 55% in size
# Procedure, shortened: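 Quantitative HTS format: each compound titrated (MIPE 11 points from 0.78 nM, NPC 8 points from 0.59 nM) onto cells plated 5 hours earlier. After 48 h at 37 degrees C, CellTiter-Glo luminescence was recorded.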
# [4] = biological target: N-terminal Xaa-Pro-Lys N-methyltransferase 1 (Homo sapiens) (UniProt Q9BV86); test: qHTS Assay for Inhibitors of N-terminal methyltransferase 1 (NTMT1): LOPAC validation of the NTMT1 SAHH-coupled ThioGlo3 Assay (AID 1347143);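 also: SAH from peptide methylation measured as thiol fluorescence via SAHH coupling and ThioGlo3; nearly all actives have a fitted effect of over 70% in size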
# Sequence of N-terminal Xaa-Pro-Lys N-methyltransferase 1 (Homo sapiens) (Q9BV86 whole entry, looked up): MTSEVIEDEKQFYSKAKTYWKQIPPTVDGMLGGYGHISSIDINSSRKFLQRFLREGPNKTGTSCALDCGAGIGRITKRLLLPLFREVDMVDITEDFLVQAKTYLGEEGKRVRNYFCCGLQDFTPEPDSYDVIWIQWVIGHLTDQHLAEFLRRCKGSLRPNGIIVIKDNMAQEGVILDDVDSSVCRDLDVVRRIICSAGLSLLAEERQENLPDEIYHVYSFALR
# Procedure, shortened: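 NTMT1 125nM + cpds (various conc.), 1 min RT; add SAM 100uM/SAHH 10uM/ThioGlo3 15uM (addition mix). SAHH-coupled thiol detection, Ex340/Em450, t0 and 30 min RT; signal normalized to background. LOPAC 1280-cpd pilot.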
# [5] = qHTS of pediatric cancer cell lines to identify multiple opportunities for drug repurposing: Primary screen for SK-N-SH cells (AID 1347098); conditions: SK-N-SH viability, CellTiter-Glo luminescence, 48 h; also: potency is read from the fitted curve at half-maximal effect; nearly all actives have a fitted effect of over 65% in size
# Procedure, shortened: (§1)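 Cells (500-1,000/well) rested 5 h, then received compounds for 48 h; metabolically active cells were measured by CellTiter-Glo luminescence. Final concentrations spanned up to 46 µM (MIPE, 11-point) or 0.59 nM-46 µM (NPC, 8-point) in primary screens, 11-point in follow-ups.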
# [6] = qHTS of pediatric cancer cell lines to identify multiple opportunities for drug repurposing: Primary screen for BT-12 cells (AID 1347101); conditions: BT-12 viability, CellTiter-Glo luminescence, 48 h; also: potency is read from the fitted curve at half-maximal effect; nearly all actives have a fitted effect of over 25% in size
# Procedure, shortened: as §1
# [7] = qHTS of pediatric cancer cell lines to identify multiple opportunities for drug repurposing: Primary screen for Rh18 cells (AID 1347102); conditions: Rh18 rhabdomyosarcoma viability, CellTiter-Glo luminescence, 48 h; also: potency is read from the fitted curve at half-maximal effect; nearly all actives have a fitted effect of over 65% in size
# Procedure, shortened: as §1
# [8] = qHTS of pediatric cancer cell lines to identify multiple opportunities for drug repurposing: Primary screen for OHS-50 cells (AID 1347103); conditions: OHS-50 osteosarcoma viability, CellTiter-Glo luminescence, 48 h; also: potency is read from the fitted curve at half-maximal effect; nearly all actives have a fitted effect of over 40% in size
# Procedure, shortened: as §1
# [9] = system: Zika virus NS2B-NS3 protease (unlinked); test: Optimization of GU AMC qHTS for Zika virus inhibitors: Unlinked NS2B-NS3 protease assay (AID 1347151); also: series mostly up to about 52 µM; nearly all actives have a fitted effect of over 80% in size
# Procedure, shortened: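 Fluorescence read-out (340 nm ex / 450 nm em) of AMC peptide cleavage, taken immediately and after 15 min at room temperature (~20% conversion). Enzyme was the unlinked NS2B–NS3 complex at 25 nM in Tris pH 8.0 buffer.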
structure (smiles),measurement,setting,value
COc1ccc(-c2ccccc2)cc1NS(=O)(=O)c1cc(Cl)cc(Cl)c1O,Potency,Furin (Homo sapiens),30.4 µM (active)
same,Potency,[1],7.64 µM (active)
CC#C[C@@H](CC(=O)O)c1ccc(OCc2cccc(-c3ccc(C(F)(F)F)cc3)c2)cc1,Potency,Furin (Homo sapiens),24.1 µM (active)
same,Potency,[1],12.4 µM (active)
Cc1ccc(OC[C@H](O)[C@H](C)NC(C)C)c2c1CCC2,Potency,[2],inactive
O=S(=O)(c1ccccc1)N(CC(F)(F)F)c1ccc(C(O)(C(F)(F)F)C(F)(F)F)cc1,Potency,[2],inactive
CC(C)(C)Sc1c(CC(C)(C)C(=O)O)n(Cc2ccc(Cl)cc2)c2ccc(OCc3ccc4ccccc4n3)cc12,Potency,[1],31.2 µM (active)
O=C(Nc1ccc(-c2ccc(Cl)c(Cl)c2)cc1)C1=C(O)c2ccccc2S(=O)(=O)N1,Potency,Furin (Homo sapiens),inactive
same,Potency,[1],49.4 µM (active)
Oc1cccc(-c2c3nc(c(-c4cccc(O)c4)c4ccc([nH]4)c(-c4cccc(O)c4)c4nc(c(-c5cccc(O)c5)c5ccc2[nH]5)CC4)C=C3)c1,Potency,[3],26.6 µM (active)
same,Potency,Furin (Homo sapiens),inactive
NCCCC(=O)O,outcome,[4],inactive
O=C(O)c1cccc(-c2ccc(-c3cn(C(=O)N4CCCCC4Cc4ccccc4)nn3)cc2)c1 (stereo unspecified),Potency,Furin (Homo sapiens),55.5 µM (active)
same,Potency,[1],27.8 µM (active)
COc1cc(C[C@H]2C(=O)OC[C@@H]2Cc2ccc(OC)c(OC)c2)ccc1O,Potency,[2],inactive
CCc1ccccc1OC[C@@H](O)CN[C@H]1CCCc2ccccc21,Potency,[2],inactive
Cc1cc(C)c2c(c1)C(N(Cc1cc(C(F)(F)F)cc(C(F)(F)F)c1)c1nnn(C)n1)CCCN2CC1CCC(C(=O)O)CC1 (stereo unspecified),Potency,[1],22.1 µM (active)
O=C(O)c1cc(N(Cc2ccc(C3CCCCC3)cc2)C(=O)c2ccc(Oc3ccccc3)cc2)ccc1O,Potency,Furin (Homo sapiens),15.6 µM (active)
same,Potency,[1],12.4 µM (active)
CC#C[C@@H](CC(=O)O)c1ccc(OCc2ccc(CN3CCC4(C=Cc5ccccc54)CC3)s2)cc1,Potency,Furin (Homo sapiens),inactive
same,Potency,[1],35 µM (active)
N#Cc1ccc(N2N=C3c4ccc(C(=O)O)cc4CC[C@@H]3[C@@H]2C2CCCC2)cc1Cl,Potency,Furin (Homo sapiens),inactive
same,Potency,[1],8.79 µM (active)
NC(=O)C[C@@H](N)C(=O)O,Potency,[2],inactive
CC(C)C[C@H](C(=O)O)c1cc(-c2ccc(C(F)(F)F)cc2)cc(-c2ccc(C(F)(F)F)cc2)c1,Potency,Furin (Homo sapiens),17.5 µM (active)
same,Potency,[1],9.87 µM (active)
COc1cc2ncc(-c3ccccc3)nc2cc1OC,Potency,[2],6.31 µM (active) and 2.38 µM (active)
O=C(O)c1ccc(S(=O)(=O)N(Cc2ccc(OC(F)(F)F)cc2)c2ncc(C(F)(F)F)cc2Cl)cc1,Potency,[1],49.4 µM (active)
CN(C)CCCn1cc(C2=C(c3c[nH]c4ccccc34)C(=O)NC2=O)c2ccccc21,Potency,[2],inactive
CCCCCc1ccc(/C=C/C(=O)Nc2cc(Cl)ccc2C(=O)O)cc1,Potency,Furin (Homo sapiens),39.3 µM (active)
same,Potency,[1],8.79 µM (active)
CC(O)(C(=O)O)C1CCC2(C)C1CCC1(C)C2CCC2C3(C)CCC(O)C(C)(COC4OC(CO)C(O)C(O)C4O)C3CCC21C (stereo unspecified),Potency,Furin (Homo sapiens),inactive
same,Potency,[1],inactive
O=C(Nc1ccc(/C=C/c2ccc(NC(=O)c3cc(S(=O)(=O)O)c4cccnc4c3O)cc2S(=O)(=O)O)c(S(=O)(=O)O)c1)c1cc(S(=O)(=O)O)c2cccnc2c1O,Potency,Furin (Homo sapiens),46.9 µM (active)
CCCCCCCOc1cc2c(cc1/C(C)=C/c1ccc(C(=O)O)cc1)C(C)(C)CCS2(=O)=O,Potency,Furin (Homo sapiens),55.5 µM (active)
same,Potency,[1],8.79 µM (active)
O=S(=O)(Nc1cc(Cl)c(Oc2cnc3ccccc3c2)c(Cl)c1)c1ccc(Cl)cc1Cl,Potency,[1],13.9 µM (active)
CN[C@H]1CC[C@@H](c2ccc(Cl)c(Cl)c2)c2ccccc21,Potency,[5],10.9 µM (active)
same,Potency,[6],21.9 µM (active)
same,Potency,[7],23.7 µM (active)
same,Potency,[8],15.5 µM (active)
O=C(O)c1ccc(N2C(=O)/C(=C/c3ccc(-c4ccc([N+](=O)[O-])cc4)o3)C=C2c2ccccc2)cc1,Potency,[1],12.4 µM (active)
CCC(CC)(NC(=O)C(C)C)C(=O)N[C@@H](CCCN=C(N)N)C(=O)NC1(C(=O)NC(c2ccc(F)cc2)c2ccc(F)cc2)CCCC1,Potency,Furin (Homo sapiens),inactive
same,outcome,[9],inactive
Cc1noc(-c2ccc(-c3ccc(CC(=O)O)cc3)cc2)c1NC(=O)O[C@H](C)c1ccccc1Cl,Potency,Furin (Homo sapiens),69.8 µM (active)
same,Potency,[1],44.1 µM (active)
